In ChEMBL document CHEMBL4513216, “Probing the Open Global Health Chemical Diversity Library for Multistage-Active Starting Points for Next-Generation Antimalarials” (ACS Infect Dis, 2020) one finds INHIBITION data, which are given here for 52 molecules.

The whole screen tested about 68,000 compounds, of which about 2,700 (4%) showed an effect of 50% or more. The full list was thinned out, with strong results kept by preference.

This assay has as its system Plasmodium berghei. As to the kind of experiment: Screen against P. berghei liver stage (PbLuc), transformed with Luciferase, at 2uM. It is filed as functional, HepG2. The conditions noted are these: tested at 2 uM.
`Cc1nc(C(=O)N(C)C2CC(=O)N(Cc3ccccc3)C2=O)cs1` (configuration not stated): the INHIBITION amounted to 50.42%.
For `COc1ncccc1CNCc1c(C)nn(C)c1N1CCOCC1` the value was 40.24%; for `Cc1cccc(C(=O)N2CCCCC2c2ccc(CN(C)C)cc2)n1` (configuration not stated), -32.59%.
With `COc1c(Cl)cccc1NCc1csc(NC(C)=O)n1`, the INHIBITION is listed as -49.16%.
Turning to `CSCCCNC(=O)C1CCC(=O)N(C2CCCC2)C1` (configuration not stated), the INHIBITION amounted to 56.49%.
In the case of `CC(C)Cc1nc(CN2CCOC(Cn3cccn3)C2)no1` (configuration not stated) it was -20.61%; in that of `CN(Cc1ncnn1C)C(=O)CCCn1ccc2cc(Cl)ccc21`, 57.23%.
For `N#Cc1c(Cl)nsc1N1CCN(CC2CCCCC2)CC1` the value was 29.89%.
For `O=C(CSCC1CC1)N1CCCC2(CCC(=O)N(CC3CC3)C2)C1` (configuration not stated) the value was 1.42%; for `Cc1cc(NC(=O)CN2CCCC2c2noc(C)n2)n(C(C)(C)C)n1` (configuration not stated), 7.71%; for `CC(C)Cc1nc(CS(=O)(=O)c2ccccc2)no1`, -5.66%.
For `CC[C@@H]1N(Cc2ccc(C)o2)CCC[C@]12CCC(=O)N2CCOC`, the INHIBITION was 33.74%.
On to `CCc1nnc(NC(=O)c2ccc(C3CCCN3CC(C)C)s2)s1` (configuration not stated), for which the INHIBITION amounted to 52.98%.
In the case of `CC(C)(C)c1nc(CN2CCCC2Cn2cncn2)no1` (configuration not stated) it was 45.83%; in that of `Cc1cccc(CN2CCc3onc(CN(C)C)c3C2)n1`, 26.77%; in that of `COc1cc(N2C[C@@H]3COC[C@@H](Cc4nnc(C)o4)[C@@H]3C2)ncn1`, 21.27%.
On to `COc1nc2ccccc2cc1C1CC(=O)Nc2n[nH]c(C3CCC3)c21` (configuration not stated), for which the INHIBITION stood at 13.51%.
Consider `CNC(=O)CNC1CC2(CCN(c3ncccn3)CC2)c2ccccc21` (configuration not stated), for which the INHIBITION turned out to be 70.75%.
On to `CN(C)CC(=O)N1CC2(CCN(S(=O)(=O)c3ccccc3)C2)C1`, for which the INHIBITION was found to be 39.51%.
`CC(=O)N1CCC(c2cc(Nc3ncccn3)nc(C)n2)C1` (configuration not stated): the INHIBITION is on record as 31.98%.
Regarding `Nc1nc(C(=O)NCC2CCC3(CCNCC3)CO2)cs1` (configuration not stated), the INHIBITION was determined as -51.85%.
For `CCn1nc(C)c2nc(C)nc(NCCc3ccc(C)cc3)c21` the value was 9.79%; for `Cc1cc(C)c2nc(CN3CCC(CN)C3)cc(O)c2c1` (configuration not stated), 25.06%.
In the case of `Cc1nnc(NCc2cccnc2N(C)C)c(C#N)c1C` it was 53.03%; in that of `CCN1CC2(CCC1=O)CCN(Cc1cccc(OC(F)F)c1)CC2`, -1.38%; in that of `CNc1cc(C(=O)N2CCOC(C(=O)NC3CCCC3)C2)ccn1` (configuration not stated), -5.76%.
`CC(NC(=O)NCCN1CCCC1)c1nncn1C` (configuration not stated): the INHIBITION was 21.83%.
For `Cc1nsc(C(=O)NCCc2ccc(F)cc2)n1` the value was -0.59%.
In the case of `O=C(Cc1ccc(O)c(Cl)c1)N1CCN(CC2CC2)[C@@H]2CS(=O)(=O)C[C@@H]21` it was -3.88%; in that of `O=C(CCc1ccc(C(F)(F)F)cc1)N1CCCS1(=O)=O`, -24.72%.
For the molecule `CCc1c(C)nn(CC(=O)NC(C)c2n[nH]c(C)n2)c1C` (configuration not stated), the INHIBITION was 40.15%.
For the molecule `O=C(c1cccnc1)N1CCCC2(CCN(c3ccsc3)C2=O)C1` (configuration not stated), the INHIBITION was 18.37%.
With `Cc1cc(C)n(-c2ccc(N3CCC4(CC3)OCC(C)O4)nc2)n1` (configuration not stated), the INHIBITION came to -11.55%.
As to `CCC(C)(CNC(=O)Nc1nccs1)N1CCOCC1` (configuration not stated), the INHIBITION was determined as 21.24%.
Take `CCOCC1CN(C(=O)c2cnoc2C)Cc2cn(C)nc21` (configuration not stated): the INHIBITION is on record as -10.98%.
For `CCN(Cc1nnsc1Cl)C(C)c1ccc(C#N)cc1` (configuration not stated) the value was 56.49%; for `CC(=O)Nc1ccc(/C=C/c2ncc(C(=O)O)s2)cc1`, 69.71%.
Take `c1ccc(-c2nc(CN3CCCC3Cn3cncn3)no2)cc1` (configuration not stated): the INHIBITION was -5.3%.
Take `Cc1noc([C@]23COC[C@H]2CN(C(=O)Cc2ccsc2)C3)n1`: the INHIBITION was 15.36%.
For `c1ccc(CNCC2Cn3nnc(-c4ccncc4)c3CO2)nc1` (configuration not stated), the INHIBITION is on record as 2.87%.
For `CCn1c(C2CCN(C(=O)c3cc(CC(C)C)no3)CC2)nn(C)c1=O`, the INHIBITION was 51.31%.
For `Cc1ccc2nc(C)c(C)c(C(=O)NCCCn3cnnc3)c2c1` the value was 10.78%; for `CCOC(=O)NCC(=O)Nc1nc2ccccc2n1C(C)(C)C`, 30.23%.
For `CC(C)n1nc2c(cc1=O)CN(c1ncnc3sccc13)CC2` the value was -35.16%.
On to `Cc1nc(C)c(C(=O)NCCNc2ncccc2C(F)(F)F)s1`, for which the INHIBITION stood at -90.65%.
In the case of `Cc1nccn1CCN1C(=O)CC2(CCCC2)CC1=O` it was -50.2%; in that of `CC(=O)N(Cc1noc(C2CC2)n1)C1CCN(Cc2nccn2C)C1` (configuration not stated), -27.69%; in that of `Cn1c2c(ccc1=O)CC(NC(=O)Cc1ccsc1)CC2` (configuration not stated), 76.24%.
For `C[C@H](O)CNc1cc(-c2ccncc2)ncn1` the value was -29.38%.
For `CN(C)C[C@@H]1C[C@@H]2CN(C(=O)Cc3cccs3)CC[C@@H]2N1C`, the INHIBITION was determined as 54.01%.
In the case of `Cc1occc1CNC(=O)C1(C)CCCN(C(=O)c2ccccc2)C1` (configuration not stated) it was 52.08%; in that of `O=C(NCCCO)c1nnsc1-c1ccc(Cl)cc1`, 34.52%.
